Inconclusive results are not listed. Active and inactive are the calls of the source. Unless noted, calls come from the whole dose curve; as a rule, active = well fitted curve in the direction sought with a large enough effect; inconclusive = small, poorly fitted or top-dose-only effect, or another doubt; inactive = no such curve, though single readings can be large; an effect the other way counts as inactive or inconclusive.

This passage reports Potency, Z-AUC and activity results from PubChem BioAssay (NCATS).

The nature of test [1]: Primary qHTS for inhibitors of nuclear receptor binding SET domain protein 2 (NSD2) in an isogenic RCH-ACV NSD2 p.E1099K mutant (9B) (AID 1645876). Note: nearly all actives have a fitted effect of over 70% in size. Note: potency is the fitted concentration of half-maximal effect.
Test [2] has as its target Glutathione peroxidase 1 (Homo sapiens) (UniProt P07203). Kind of test: Primary qHTS Assay for Inhibitors of Recombinant Selenoprotein Glutathione Peroxidase 1 (GPX1) (AID 1845191). Note: nearly all actives have a fitted effect of over 65% in size. Note: potency is the fitted concentration of half-maximal effect. The method, boiled down: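 GR-coupled assay: compounds preincubated 30 min at room temperature with GPX1, then reaction started with CHP; final 10 nM GPX1, 1 mM GSH, 0.5 mM CHP, 0.5 mM NADPH, 100 nM GR, 0.01% BSA, pH 7.5 Tris buffer. NADPH fluorescence (340/450 nm) read at 0 and 15 min.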

Test [3] has as its target Phospholipid hydroperoxide glutathione peroxidase GPX4 (Homo sapiens) (UniProt P36969). Kind of test: Primary qHTS Assay for Inhibitors of Recombinant Selenoprotein Glutathione Peroxidase 4 (GPX4) (AID 1845192). For activity change, negative = inhibition: % is set by controls: 0 for no effect and ±100 for the full control effect. Note: nearly all actives have a fitted effect of over 65% in size. Note: potency is the fitted concentration of half-maximal effect. The essentials:
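GR-coupled assay: recombinant GPX4 preincubated 30 min with compound at room temperature; final 200 nM GPX4, 1 mM GSH, 0.5 mM cumene hydroperoxide, 0.5 mM NADPH, 100 nM GR, 0.01% BSA, pH 7.5 Tris. NADPH fluorescence (340/450 nm) read at 0 and 15 min.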
On the technique in general: Quantitative high-throughput screening tests each substance at several concentrations.

Test [4] in a line: qHTS drug screen for cell cycle checkpoint inhibitors in PARPi-resistant BRCA-mutant ovarian cancer cell lines. (AID 1963452; calls by dose curve; note: potency is the fitted concentration of half-maximal effect). Conditions: PEO1/OlaR viability, CellTiter-Glo luminescence, 96 h; for Z-AUC: stronger effect = lower value. The method, boiled down:
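PEO1, PEO4 and PEO1/OlaR ovarian cancer cells, 600 per well, exposed 96 h at 37C to a dilution series. Viability read by CellTiter-Glo luminescence, normalized to DMSO and empty wells; activity summarized as Z-AUC.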

Test [5] is described as follows: Primary qHTS for inhibitors of nuclear receptor binding SET domain protein 2 (NSD2) in an RCH-ACV wild type WT cells (2C) (AID 1645877). Note: nearly all actives have a fitted effect of over 70% in size. Note: potency is the fitted concentration of half-maximal effect.
The target in test [6] is Catechol O-methyltransferase (Homo sapiens) (UniProt P21964). The experiment in a line: Confirmatory Screen for Target Class Profiling of Small Molecule Inhibitors of Methyltransferases (AID 1745852; calls by dose curve; note: potency is the fitted concentration of half-maximal effect). Particulars: MTase-Glo luminescence, SAH detection, recombinant enzyme; measured here: COMT max response; stronger effect = lower value.
Catechol O-methyltransferase (Homo sapiens), sequence (P21964 whole entry, looked up): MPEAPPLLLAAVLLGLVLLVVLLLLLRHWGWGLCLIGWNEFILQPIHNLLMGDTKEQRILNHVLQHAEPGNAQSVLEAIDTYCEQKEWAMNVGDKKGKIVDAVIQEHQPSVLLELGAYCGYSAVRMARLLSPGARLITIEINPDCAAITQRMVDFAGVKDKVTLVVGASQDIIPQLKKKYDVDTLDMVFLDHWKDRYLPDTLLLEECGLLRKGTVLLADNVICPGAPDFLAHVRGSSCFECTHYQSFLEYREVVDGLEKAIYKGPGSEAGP
Test [7] deals with Guanidinoacetate N-methyltransferase (Homo sapiens) (UniProt Q14353). The test is described as above. Conditions: MTase-Glo luminescence, SAH detection, recombinant enzyme; activity change, negative = inhibition: at 57.3 µM (top of the series) unless noted.
For test [8], the target named is Nicotinamide N-methyltransferase (Homo sapiens) (UniProt P40261). Described as above. Conditions: MTase-Glo luminescence, SAH detection, recombinant enzyme; measured here: NNMT max response; stronger effect = lower value.
Nicotinamide N-methyltransferase (Homo sapiens), sequence (P40261 whole entry, looked up): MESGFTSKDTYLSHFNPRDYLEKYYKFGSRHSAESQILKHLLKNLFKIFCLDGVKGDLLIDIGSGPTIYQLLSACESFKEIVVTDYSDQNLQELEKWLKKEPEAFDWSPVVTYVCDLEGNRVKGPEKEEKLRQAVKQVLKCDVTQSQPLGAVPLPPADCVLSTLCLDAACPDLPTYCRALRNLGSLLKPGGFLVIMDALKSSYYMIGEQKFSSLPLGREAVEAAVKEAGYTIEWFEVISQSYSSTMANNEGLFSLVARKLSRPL
For test [9], the target named is Phenylethanolamine N-methyltransferase (Homo sapiens) (UniProt P11086). Described as above. Conditions: MTase-Glo luminescence, SAH detection, recombinant enzyme; measured here: PNMT max response; stronger effect = lower value.
Phenylethanolamine N-methyltransferase (Homo sapiens), sequence (P11086 whole entry, looked up): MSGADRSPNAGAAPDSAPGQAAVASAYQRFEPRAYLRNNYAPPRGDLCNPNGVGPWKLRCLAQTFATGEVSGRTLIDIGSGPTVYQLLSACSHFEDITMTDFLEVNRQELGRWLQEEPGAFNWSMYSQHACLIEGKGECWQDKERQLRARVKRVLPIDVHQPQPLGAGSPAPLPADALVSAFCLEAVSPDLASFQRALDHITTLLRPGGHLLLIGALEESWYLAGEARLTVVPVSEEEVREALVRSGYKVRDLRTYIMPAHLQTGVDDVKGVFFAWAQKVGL
In test [10] the target is Rap guanine nucleotide exchange factor 3 (Homo sapiens) (UniProt O95398). Kind of test: Confirmatory qHTS for antagonist of cAMP-regulated guanine nucleotide exchange factor 3 (EPAC1) (AID 1645880).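 Note: plate controls were DMSO only for no effect and full effect of the ATA control for full effect; nearly all actives have a fitted effect of over 55% in size.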 The essentials:
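Nucleotide exchange uses 100 nM EPAC1, 250 nM RAP1B-BODIPY-GDP and 50 uM GDP, with compounds in a concentration-titration series. After 5 min at room temperature, fluorescence (480 nm ex/540 nm em) is read every 5 min for 30 min. Data are normalized to control ATA and DMSO.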

Test [11] shares this target. Kind of test: Confirmatory qHTS for agonist of cAMP-regulated guanine nucleotide exchange factor 3 (EPAC1) (AID 1645881).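 Note: EPAC1 catalysed release of BODIPY-GDP from Rap1B seen as fluorescence loss; 100% = effect of cAMP agonist control; nearly all actives have a fitted effect of over 75% in size.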
For test [12], the target named is Rap guanine nucleotide exchange factor 4 (Homo sapiens) (UniProt Q8WZA2). Kind of test: Confirmatory qHTS for agonist of cAMP-regulated guanine nucleotide exchange factor 4 (EPAC2) (AID 1645884).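 Note: nucleotide exchange releases bodipy-GDP from Rap1 and this lowers its fluorescence; % is set by controls: 0 for no effect and ±100 for the full control effect; nearly all actives have a fitted effect of over 65% in size.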
Rap guanine nucleotide exchange factor 4 (Homo sapiens), sequence (Q8WZA2 whole entry, looked up): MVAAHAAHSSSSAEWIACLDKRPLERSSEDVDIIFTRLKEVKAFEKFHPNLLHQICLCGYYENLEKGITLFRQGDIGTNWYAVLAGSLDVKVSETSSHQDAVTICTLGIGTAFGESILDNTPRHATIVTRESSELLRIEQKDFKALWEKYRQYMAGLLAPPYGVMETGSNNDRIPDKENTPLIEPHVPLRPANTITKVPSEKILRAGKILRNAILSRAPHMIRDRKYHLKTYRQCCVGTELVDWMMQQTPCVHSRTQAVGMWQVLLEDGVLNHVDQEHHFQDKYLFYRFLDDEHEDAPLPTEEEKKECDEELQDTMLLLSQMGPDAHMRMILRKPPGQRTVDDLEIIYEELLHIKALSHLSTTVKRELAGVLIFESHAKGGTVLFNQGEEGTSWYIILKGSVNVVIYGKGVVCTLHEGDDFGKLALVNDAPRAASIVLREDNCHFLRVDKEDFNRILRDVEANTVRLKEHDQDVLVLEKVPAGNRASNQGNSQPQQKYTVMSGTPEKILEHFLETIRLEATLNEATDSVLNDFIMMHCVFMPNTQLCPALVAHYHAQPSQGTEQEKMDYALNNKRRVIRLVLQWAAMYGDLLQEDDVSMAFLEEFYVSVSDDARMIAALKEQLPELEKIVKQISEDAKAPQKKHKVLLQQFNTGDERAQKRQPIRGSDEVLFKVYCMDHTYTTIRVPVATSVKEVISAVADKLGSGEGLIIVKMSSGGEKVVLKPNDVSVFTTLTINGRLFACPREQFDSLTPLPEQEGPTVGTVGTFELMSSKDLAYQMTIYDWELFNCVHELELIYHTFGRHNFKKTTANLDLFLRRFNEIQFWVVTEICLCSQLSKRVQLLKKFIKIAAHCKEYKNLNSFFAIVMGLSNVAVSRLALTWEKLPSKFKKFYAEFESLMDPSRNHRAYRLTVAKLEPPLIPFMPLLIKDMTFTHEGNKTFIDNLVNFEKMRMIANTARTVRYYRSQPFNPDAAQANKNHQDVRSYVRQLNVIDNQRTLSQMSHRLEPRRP
Where [13] appears, read: measured here: PEO1 parental Z-AUC.

Phospholipid hydroperoxide glutathione peroxidase GPX4 (Homo sapiens), sequence (P36969 whole entry, looked up): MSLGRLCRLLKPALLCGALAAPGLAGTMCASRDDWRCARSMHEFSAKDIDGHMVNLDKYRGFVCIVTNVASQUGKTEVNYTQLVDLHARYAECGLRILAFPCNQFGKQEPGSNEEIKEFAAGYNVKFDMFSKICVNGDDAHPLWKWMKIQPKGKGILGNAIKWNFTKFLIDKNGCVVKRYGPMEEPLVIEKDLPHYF
Glutathione peroxidase 1 (Homo sapiens), sequence (P07203 whole entry, looked up): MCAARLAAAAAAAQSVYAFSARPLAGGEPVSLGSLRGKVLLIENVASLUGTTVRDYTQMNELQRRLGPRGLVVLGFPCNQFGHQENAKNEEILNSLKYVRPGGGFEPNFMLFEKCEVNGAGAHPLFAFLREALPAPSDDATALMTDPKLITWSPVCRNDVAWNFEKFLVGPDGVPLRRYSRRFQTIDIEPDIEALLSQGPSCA
Rap guanine nucleotide exchange factor 3 (Homo sapiens), sequence (O95398 whole entry, looked up): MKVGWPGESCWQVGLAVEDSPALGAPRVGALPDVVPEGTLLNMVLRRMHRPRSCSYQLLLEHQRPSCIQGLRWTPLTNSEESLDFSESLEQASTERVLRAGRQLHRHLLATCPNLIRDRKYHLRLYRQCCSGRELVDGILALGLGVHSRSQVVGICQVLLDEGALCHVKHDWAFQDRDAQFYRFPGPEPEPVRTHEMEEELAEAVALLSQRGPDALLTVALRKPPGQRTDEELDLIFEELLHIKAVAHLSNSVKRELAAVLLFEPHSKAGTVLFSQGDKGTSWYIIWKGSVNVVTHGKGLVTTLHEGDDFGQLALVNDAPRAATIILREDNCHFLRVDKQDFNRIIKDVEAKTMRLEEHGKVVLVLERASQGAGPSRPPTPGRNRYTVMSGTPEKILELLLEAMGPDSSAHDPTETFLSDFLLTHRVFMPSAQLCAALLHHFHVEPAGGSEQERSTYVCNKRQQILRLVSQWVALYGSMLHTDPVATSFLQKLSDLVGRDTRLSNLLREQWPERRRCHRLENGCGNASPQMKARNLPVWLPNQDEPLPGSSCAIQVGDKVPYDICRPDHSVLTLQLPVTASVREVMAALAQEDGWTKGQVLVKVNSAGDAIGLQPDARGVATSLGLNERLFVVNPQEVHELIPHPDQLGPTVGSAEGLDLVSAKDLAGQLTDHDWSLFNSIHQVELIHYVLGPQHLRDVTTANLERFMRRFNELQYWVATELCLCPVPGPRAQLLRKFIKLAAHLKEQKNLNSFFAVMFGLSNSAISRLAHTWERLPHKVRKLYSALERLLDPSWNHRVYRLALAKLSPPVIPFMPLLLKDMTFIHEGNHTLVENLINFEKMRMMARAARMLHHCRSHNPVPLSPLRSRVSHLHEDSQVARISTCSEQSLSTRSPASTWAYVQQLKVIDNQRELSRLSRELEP

With `O=C(O/N=C1\c2ccccc2-c2nc3ccccc3nc21)c1ccco1`, the Potency in [1] is 18.4 µM (active). Further, in test [2], the Potency result is “inactive”.

In the case of `C[C@@H](C(=O)Nc1ccc(Cl)cc1)C1CCC(c2ccnc3ccc(F)cc23)CC1` (some centres undefined), in [1], the Potency was 14.8 µM (active). Further, the Potency entry in test [2] and in test [3] was “inactive” in each case. For the same compound, the Z-AUC was -1.08 (inactive) in [4], -1.14 in test [4] (setting [13]) and -0.907 in [4] (measured here: PEO4 Z-AUC).

Consider `O=C(NO)C1(CS(=O)(=O)c2ccc(Oc3ccc(Cl)cc3)cc2)CCOCC1`, for which the Potency in test [1] and in test [5] was 16.6 µM (active) each time. Further, the Potency entry in test [3] is “inactive”. Moreover, the Z-AUC in [4] is 1.18 (inactive); in test [4] (setting [13]), 0.196; in test [4] (measured here: PEO4 Z-AUC), 0.465.

Regarding `Nc1n[nH]c(N)c1N=Nc1ccc(O)cc1`, the Potency in test [1] was 13 µM (active). In addition, the Potency entry in test [2] is “inactive”.

In the case of `COc1ccc(S(=O)(=O)N(C(C)=O)c2ccccc2/C=C/c2cc[n+]([O-])cc2)cc1`, the Potency is 1.05 µM (active) in [1], 1.05 µM (active) in [5] and 1.1 µM (active) in test [4]. Also, the Potency entry in test [2] is “inactive”. Moreover, the Z-AUC in test [4] (setting [13]) was -1.34; in [4] (measured here: PEO4 Z-AUC), -1.39.

Consider `CCc1cc(/C(C)=N/OCc2ccc(C3CCCCC3)c(C(F)(F)F)c2)ccc1CN1CC(C(=O)O)C1`, for which the Potency result in test [1], in test [5] and in test [3] was “inactive” each time. Besides, the Z-AUC in test [4] is -0.0137 (inactive); in test [4] (setting [13]) it was -0.327; in test [4] (measured here: PEO4 Z-AUC), 0.118.

Take `O=C(Nc1ncc(SCCN2CCCC2)s1)[C@]1(c2ccc(S(=O)(=O)C3CC3)cc2)C[C@H]1C1CCCCC1`: the Potency in [1] is 10.5 µM (active); in test [5] it was 8.33 µM (active). Further, the Potency result in [3] was “inactive”. Further, the Z-AUC in [4] was 0.2 (inactive); in test [4] (setting [13]), -0.0651; in test [4] (measured here: PEO4 Z-AUC), 0.2.

`Nc1ncccc1-c1nc2ccc(-c3ccccc3)nc2n1-c1ccc(C2(N)CCC2)cc1`: the results for the Potency in [1], in test [2] and in test [3] were 0.118 µM (active), 23 µM (active) and 22.7 µM (active), respectively. The Z-AUC in [4] is -0.599 (inactive); in test [4] (setting [13]), -0.0298; in [4] (measured here: PEO4 Z-AUC), -0.137.

As for `Oc1cccc(Nc2ccnc3[nH]c4ccccc4c23)c1`, the values for the Potency in test [1] and in [7] were 4.11 µM (active) and 48.2 µM (active), respectively. Besides, the figures for the activity in test [6], in [8] and in test [9] were -17.6%, -74.1% and -25.8%, respectively. In addition, the Potency entry in test [2] was “inactive”.

In the case of `C=C1C(=O)OC2/C=C(/C)CC/C=C(/C)CCC12` (centres undefined), the Potency in [1] was 11.8 µM (active). The Potency result in [2] and in [3] was “inactive” each time. Further, the Z-AUC was 1.69 (inactive) in [4], 1.29 in [4] (setting [13]) and 1.11 in test [4] (measured here: PEO4 Z-AUC).

As to `N#Cc1c(N)nc(N)nc1N[C@H](c1nc2c(F)ccc(Cl)c2c(=O)n1-c1cccnc1)C1CC1`, the Potency in test [1] and in [5] was 0.417 µM (active) in each case. The Potency result in test [2] and in test [3] was “inactive” throughout. The results for the Z-AUC in [4], in [4] (setting [13]) and in test [4] (measured here: PEO4 Z-AUC) were -1.77 (inactive), -0.776 and -0.121, respectively.

Consider `CCC(=O)NC[C@H](Cc1ccc(OCCc2nc(-c3ccccc3)oc2C)cc1)N/C(C)=C\C(=O)c1ccc(C(F)(F)F)cc1`, for which the Potency entry in test [1], in [5], in [2] and in [3] was “inactive” in each case. Further, the Z-AUC in test [4] was 0.763 (inactive); in test [4] (setting [13]), 0.398; in test [4] (measured here: PEO4 Z-AUC), 0.423.

For the compound `COc1cc(N2CCN(C)CC2)ccc1Nc1ncc2c(n1)N(C)c1ccccc1C(=O)N2`, the Potency in test [1] and in test [5] was 16.6 µM (active) each time. The Potency entry in test [3] was “inactive”.

`COCCN(CCOC)c1nc(-c2ccccc2)nc2ccccc12`: the Potency result in test [10], in [11] and in test [12] was “inactive” in each case.

As for `C[C@@H]1CC2C3C[C@H](F)C4=CC(=O)C=C[C@]4(C)[C@@]3(F)[C@@H](O)C[C@]2(C)[C@@]1(OC(=O)c1ccco1)C(=O)SCF` (some centres undefined), the Potency entry in test [5] and in test [2] was “inactive” in each case. Further, the Z-AUC in test [4] was 0.16 (inactive); in [4] (setting [13]) it was 0.658; in test [4] (measured here: PEO4 Z-AUC), -0.282.

On to `CCN1/C(=C/C(C)=O)Sc2ccc(O)cc21`, for which the Potency in [5] is 14.6 µM (active).

`C/C(=C\c1csc(C)n1)[C@@H]1C[C@@H]2O[C@]2(C)CCC[C@H](C)[C@H](O)[C@@H](C)C(=O)C(C)(C)[C@@H](O)CC(=O)N1`: the Potency in test [1] was 0.934 µM (active). In addition, the Potency entry in [2] and in test [3] was “inactive” in each case. Moreover, the Z-AUC in test [4] is -0.955 (inactive); in [4] (setting [13]), -1.61; in test [4] (measured here: PEO4 Z-AUC), -1.78.

`CC(/C=C/[C@@H]1C[C@]1(C)c1ccc2c(c1)C(C)(C)CCC2(C)C)=C\C(=O)O`: the Potency result in test [1] and in test [2] was “inactive” each time. The values for the Z-AUC in test [4], in [4] (setting [13]) and in test [4] (measured here: PEO4 Z-AUC) were -0.0414 (inactive), 0.571 and 0.122, respectively.
